This is part of a sample that, as a whole, favours compounds with a hit. Of some 83,000 tested, about 20% had one in any assay.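 Values shown are percent growth following 48 h exposure of cells in 96-well plates to a single concentration of compound; below 10 was considered active.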 A number with no mark means an inactive call. Calls of active or inactive are those of the source.

Test systems include HCT-15 colon; HT29 colon; SNB-75 CNS; SNB-19 CNS; U251 CNS; PC-3 prostate; SK-MEL-5 melanoma; UACC-62 melanoma; LOX IMVI melanoma; SK-MEL-28 melanoma; SK-MEL-2 melanoma; EKVX NSCLC; SN12C renal; UO-31 renal; TK-10 renal; ACHN renal; CAKI-1 renal; A498 renal; CCRF-CEM leukemia; MOLT-4 leukemia.
Holding throughout (experiment): NCI-60 one-dose screen, 48 h (100 = growth as untreated, 0 = no growth, -100 = all killed)
Settings in all cases: 10 µM unless noted

As for `C/C(=C(/C)C1CC1CCNC1CCC(NC(=O)OC(C)(C)C)CC1)c1ccccc1` (stereo not given), the growth was 42.6% with HCT-15 colon; 11.9% in the test on HT29 colon; 60.1% in the test on SNB-75 CNS; 91.3% in the test with SNB-19 CNS; 61.3% in the test with U251 CNS; 63.8% in the test with PC-3 prostate. Moreover, the growth was 45.7% with SK-MEL-5 melanoma; 83.1% with UACC-62 melanoma; 10.2% in the test on LOX IMVI melanoma; 35.5% in the test on SK-MEL-28 melanoma; 95.9% in the test on SK-MEL-2 melanoma; 73.7% with EKVX NSCLC. The growth with SN12C renal was 76.2%; with UO-31 renal it was 63.8%; with TK-10 renal, 108%; in the test on ACHN renal, 87.1%; with CAKI-1 renal, 53.6%; in the test on A498 renal it was 78%. For the same molecule, the figures for the growth in the test with CCRF-CEM leukemia and in the test with MOLT-4 leukemia were 54% and 61.9%, respectively.
Take `O=C(CSc1cc[n+](CCCCO)c2ccccc12)n1ccc2ccccc21`: the growth with HCT-15 colon was 104%; in the test on HT29 colon, 103%; with SNB-75 CNS it was 96.1%; in the test with SNB-19 CNS, 100%; in the test on U251 CNS, 96.3%; in the test on PC-3 prostate, 97.6%. The growth with SK-MEL-5 melanoma was 98.7%; in the test with UACC-62 melanoma it was 93.5%; with LOX IMVI melanoma, 103%; in the test on SK-MEL-28 melanoma, 110%; in the test with SK-MEL-2 melanoma, 111%; in the test with EKVX NSCLC, 89.3%. Also, the growth was 103% in the test on SN12C renal; 63.6% in the test on UO-31 renal; 155% in the test with TK-10 renal; 96.4% in the test with ACHN renal; 81.9% in the test with CAKI-1 renal; 114% with A498 renal. For the same molecule, the growth is 107% with CCRF-CEM leukemia and 95.8% with MOLT-4 leukemia.
`CC(Nc1ncnc2ccc(-c3cnc(N)nc3)cc12)c1ccccc1` (stereo not given): the growth in the test with HCT-15 colon was 22.4%; in the test with HT29 colon it was 43.1%; in the test on SNB-75 CNS it was 31.1%; with SNB-19 CNS, 40%; with U251 CNS, 47%; in the test on PC-3 prostate it was 29.7%. For the same molecule, the growth in the test with SK-MEL-5 melanoma is 26.4%; in the test with UACC-62 melanoma it was 28.5%; in the test on LOX IMVI melanoma, 23.8%; with SK-MEL-28 melanoma, 50.2%; with SK-MEL-2 melanoma, 60.8%; in the test with EKVX NSCLC it was 13.5%. The growth was 22.1% in the test on SN12C renal; 9.12% (active) in the test with UO-31 renal; -8.21% (active) in the test with TK-10 renal; 16.9% in the test on ACHN renal; 16.7% in the test with CAKI-1 renal; 11.5% in the test on A498 renal. The figures for the growth in the test on CCRF-CEM leukemia and in the test with MOLT-4 leukemia were 36.4% and 30.3%, respectively.
Regarding `CCN(CC)c1ccc(/C=N/NC(=O)c2ccc(NS(C)(=O)=O)cc2)c(O)c1`, the growth was 20.1% with HCT-15 colon; 27.4% with HT29 colon; 48.1% in the test on SNB-75 CNS; 34.7% in the test with SNB-19 CNS; 23.8% with U251 CNS; 31.7% in the test on PC-3 prostate. Also, the growth in the test on SK-MEL-5 melanoma was 0.13% (active); with UACC-62 melanoma, 0.285% (active); in the test with LOX IMVI melanoma, 0.336% (active); in the test on SK-MEL-28 melanoma it was 23%; with SK-MEL-2 melanoma, 40.7%; in the test on EKVX NSCLC, 15.6%. Besides, the growth is 31.4% in the test with SN12C renal; 13.1% with UO-31 renal; 47.9% in the test on TK-10 renal; 15.9% in the test on ACHN renal; 18.8% in the test on CAKI-1 renal; 18.9% with A498 renal. The growth in the test with CCRF-CEM leukemia is 6.1% (active); with MOLT-4 leukemia, 9.84% (active).
In the case of `O=C1[C@@H]2Cc3c([nH]c4ccccc34)[C@H](c3ccc(Br)cc3)N2C(=O)CN1C1CCN(Cc2c(Cl)cccc2Cl)CC1`, the growth in the test with HCT-15 colon was 89.4%; with HT29 colon, 84.4%; in the test on SNB-75 CNS, 66.3%; with SNB-19 CNS, 92.2%; in the test on U251 CNS, 96.9%; in the test with PC-3 prostate, 80%. The growth with SK-MEL-5 melanoma was 95.6%; with UACC-62 melanoma, 78.3%; in the test with LOX IMVI melanoma it was 91.7%; with SK-MEL-28 melanoma, 111%; in the test on SK-MEL-2 melanoma, 99.8%; with EKVX NSCLC, 88.4%. The growth in the test with SN12C renal was 92.5%; with UO-31 renal, 67.7%; in the test on TK-10 renal, 132%; in the test with ACHN renal, 91.2%; in the test on CAKI-1 renal, 67.6%; with A498 renal, 103%. The growth with CCRF-CEM leukemia is 88.8%; in the test on MOLT-4 leukemia, 65.9%.
For `CCOP(=O)(OCC)OC[C@]12CCC(C)(C)CC1C1=CC[C@@H]3[C@@]4(C)CCCNC(C)(C)[C@@H]4CC[C@@]3(C)[C@]1(C)CC2` (stereo not given in full), the growth is 44.3% in the test on HCT-15 colon; 42% in the test with HT29 colon; 93.6% in the test with SNB-75 CNS; 87% with SNB-19 CNS; 56.3% with U251 CNS; 51.3% in the test with PC-3 prostate. In addition, the growth was 80.7% in the test with SK-MEL-5 melanoma; 90.5% with UACC-62 melanoma; 25.3% with LOX IMVI melanoma; 101% in the test on SK-MEL-28 melanoma; 121% with SK-MEL-2 melanoma; 69.7% in the test on EKVX NSCLC. The growth with SN12C renal was 80.8%; with UO-31 renal, 58.2%; in the test with TK-10 renal, 90.4%; with ACHN renal, 83.5%; in the test on CAKI-1 renal, 53.7%; in the test with A498 renal it was 85.2%. Also, the growth was 28.1% in the test on CCRF-CEM leukemia and 2.26% (active) in the test with MOLT-4 leukemia.
In the case of `CCc1nnc(NC(=O)c2cc(-c3ccc(Cl)cc3Cl)oc2C)s1`, the growth in the test with HCT-15 colon is 70.5%; in the test on HT29 colon it was 89.7%; with SNB-75 CNS it was 94%; in the test with SNB-19 CNS, 79.7%; in the test on U251 CNS, 29.5%; in the test with PC-3 prostate, 82.7%. Further, the growth with SK-MEL-5 melanoma was 97.8%; in the test on UACC-62 melanoma it was 73.2%; with LOX IMVI melanoma, 74.4%; in the test on SK-MEL-28 melanoma it was 102%; in the test on SK-MEL-2 melanoma, 108%; in the test on EKVX NSCLC it was 99.4%. Further, the growth is 83.7% in the test with SN12C renal; 85.1% in the test with UO-31 renal; 114% in the test with TK-10 renal; 50.9% in the test on ACHN renal; 80.9% in the test with CAKI-1 renal; 97.4% in the test with A498 renal. The values for the growth in the test on CCRF-CEM leukemia and in the test on MOLT-4 leukemia were 97.6% and 99.3%, respectively.
For `CCc1cc(OC(=O)N2CCC(N3CCCCC3)CC2)ccc1Nc1cc(-c2ccc(-n3cccn3)cc2)[nH]n1`, the growth in the test with HCT-15 colon was -44.6% (active); with HT29 colon, -19.3% (active); in the test on SNB-75 CNS, 97.3%; in the test with SNB-19 CNS it was 69.2%; in the test on U251 CNS it was 55.8%; in the test on PC-3 prostate it was 74.1%. The growth in the test with SK-MEL-5 melanoma is 60.2%; in the test with UACC-62 melanoma it was 89.5%; in the test on LOX IMVI melanoma, -92% (active); in the test on SK-MEL-28 melanoma, -60.7% (active); in the test on SK-MEL-2 melanoma, 95.9%; in the test on EKVX NSCLC, 97%. The growth was 77.7% in the test on SN12C renal; 46% in the test on UO-31 renal; 95.7% with TK-10 renal; 42.9% with ACHN renal; 48.4% with CAKI-1 renal; 71.3% in the test with A498 renal. Moreover, the growth with CCRF-CEM leukemia was 7.95% (active); in the test with MOLT-4 leukemia, 18.9%.

Source of the values: PubChem BioAssay (NCI).
